Experimental data reported in the supplement of paper PMC7695840.

What was measured:
[1] = system: Staphylococcus aureus MW2 delta-mecA (mecA-); experiment: normalized GFP fluorescence (growth of mecA- strain) (fraction of control range); higher = more growth of mecA- strain; settings: compound concentration: 150 uM; cefoxitin: subinhibitory; fluorescent label: GFP
In short: (§1)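 A 1:1 mix of pre-induced S. aureus MW2 cells, DsRed-labeled with the gene and GFP-labeled without it, was grown in LB with a daily-set subinhibitory antibiotic dose on 150 μM compound (1.5% DMSO) in 1536-well plates, single replicate. Growth lasted 20 h at 37 °C, 90% humidity, without shaking, and DsRed (540/590) and GFP (485/520) were then read. Channels were scaled per plate to single-strain control medians, and plates with high untreated ratios and rows with DsRed/GFP >10 were removed.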

[2] = system: Staphylococcus aureus MW2 (mecA+); experiment: normalized DsRed fluorescence (growth of mecA+ strain) (fraction of control range); higher = more growth of mecA+ strain; settings: compound concentration: 150 uM; cefoxitin: subinhibitory; fluorescent label: DsRed
In short: as §1

Q: Which results are given for `Nc1nc(NC2CC2)c2ncn([C@H]3C=C[C@@H](CO)C3)c2n1`?
A: normalized GFP fluorescence [1]: 0.288; normalized DsRed fluorescence [2]: 0.69

Q: Which results are given for `CCN(CC)CCOc1ccc2c(c1)C(=O)c1cc(OCCN(CC)CC)ccc1-2`?
A: normalized GFP fluorescence [1]: 0.282; normalized DsRed fluorescence [2]: 0.512

Q: Which “normalized GFP fluorescence” value [1] does the source give for `CCn1cc(C(=O)O)c(=O)c2cc(F)c(N3CCNCC3)nc21` [Enoxacin (Penetrex)] here?
A: 0.206

Q: And the “normalized DsRed fluorescence” value [2]?
A: 0.928

Q: Which results are given for `CN1C(C(=O)Nc2ccccn2)=C(O)c2sc(Cl)cc2S1(=O)=O`?
A: normalized GFP fluorescence [1]: 0.116; normalized DsRed fluorescence [2]: 0.318

Q: Which results are given for `CCN[C@@H]1C[C@H](N)[C@@H](O[C@H]2OC(CN)=CC[C@H]2N)[C@H](O)[C@H]1O[C@H]1OC[C@](C)(O)[C@H](NC)[C@H]1O`?
A: normalized GFP fluorescence [1]: 0.695; normalized DsRed fluorescence [2]: 0.952

Q: Which results are given for `O=C1N=C(O)NC1(c1ccccc1)c1ccccc1`?
A: normalized GFP fluorescence [1]: 0.309; normalized DsRed fluorescence [2]: 1.06

Q: `Nc1cccc2c1CN(C1CCC(=O)NC1=O)C2=O` (stereo not given) [Lenalidomide] was tested. Which “normalized GFP fluorescence” value [1] did it give?
A: 0.34

Q: And the “normalized DsRed fluorescence” value [2]?
A: 0.974

Q: How did the “normalized GFP fluorescence” value [1] turn out when `O=C(c1ccc(OCCN2CCCCC2)cc1)c1c(-c2ccc(O)cc2)sc2cc(O)ccc12` was run?
A: -0.00866

Q: What about the “normalized DsRed fluorescence” value [2] of the same molecule?
A: 0.747

Q: What does the source list for `O=C1CC2(CCCC2)CC(=O)N1CCCCN1CCN(c2ncccn2)CC1`?
A: normalized GFP fluorescence [1]: 0.698; normalized DsRed fluorescence [2]: 0.71

Q: What does the source list for `O=C(O)COCCN1CCN(C(c2ccccc2)c2ccc(Cl)cc2)CC1` (stereo not given)?
A: normalized GFP fluorescence [1]: 0.0457; normalized DsRed fluorescence [2]: 0.556

Q: What does the source list for `CCC1NC(=O)c2cc(S(N)(=O)=O)c(Cl)cc2N1` (stereo not given)?
A: normalized GFP fluorescence [1]: 0.601; normalized DsRed fluorescence [2]: 0.513

Q: Which “normalized GFP fluorescence” value [1] does the source give for `CN1CCC[C@@H]1Cc1c[nH]c2ccc(CCS(=O)(=O)c3ccccc3)cc12` here?
A: 0.194

Q: And the “normalized DsRed fluorescence” value [2]?
A: 0.948

Q: What does the source list for `C#C[C@]1(O)CC[C@H]2[C@@H]3CCc4cc(O)ccc4[C@H]3CC[C@@]21C` [Ethinyl Estradiol]?
A: normalized GFP fluorescence [1]: 0.246; normalized DsRed fluorescence [2]: 0.449

Q: Which “normalized GFP fluorescence” value [1] does the source give for `CCCCNc1ccc(C(=O)OCCN(C)C)cc1` here?
A: 0.243

Q: And the “normalized DsRed fluorescence” value [2]?
A: 0.719

Q: Which results are given for `Nc1ncnc2c1ncn2[C@@H]1O[C@H](COP(=O)(O)O)[C@@H](O)[C@H]1O`?
A: normalized GFP fluorescence [1]: 0.4; normalized DsRed fluorescence [2]: 0.484

Q: How did the “normalized GFP fluorescence” value [1] turn out when `Cc1nccn1CC1CCc2c(c3ccccc3n2C)C1=O` (stereo not given) was run?
A: 0.319

Q: And the “normalized DsRed fluorescence” value [2]?
A: 0.626

Q: How did the “normalized GFP fluorescence” value [1] turn out when `C=CC[C@@H]1/C=C(\C)C[C@H](C)C[C@H](OC)[C@H]2O[C@@](O)(C(=O)C(=O)N3CCCC[C@H]3C(=O)O[C@H](/C(C)=C/[C@@H]3CC[C@@H](O)[C@H](OC)C3)[C@H](C)[C@@H](O)CC1=O)[C@H](C)C[C@@H]2OC` was run?
A: 0.0654

Q: And the “normalized DsRed fluorescence” value [2]?
A: 1.59

Q: For `Clc1ccc(C(c2ccccc2Cl)C(Cl)Cl)cc1` (stereo not given), which “normalized GFP fluorescence” value [1] is on record?
A: 0.148

Q: And the “normalized DsRed fluorescence” value [2]?
A: 0.731

Q: How did the “normalized GFP fluorescence” value [1] turn out when `O=C1CCc2ccc(OCCCCN3CCN(c4cccc(Cl)c4Cl)CC3)cc2N1` was run?
A: 0.0969

Q: What about the “normalized DsRed fluorescence” value [2] of the same molecule?
A: 0.824

Q: How did the “normalized GFP fluorescence” value [1] turn out when `COc1ccc2cc([C@H](C)C(=O)O)ccc2c1` [Naproxen (Aleve)] was run?
A: 0.0134

Q: And the “normalized DsRed fluorescence” value [2]?
A: 0.825

Q: How did the “normalized GFP fluorescence” value [1] turn out when `CCN(CCCc1ccccc1)CCCc1ccccc1` was run?
A: 0.1

Q: What about the “normalized DsRed fluorescence” value [2] of the same molecule?
A: 1.17

Q: How did the “normalized GFP fluorescence” value [1] turn out when `COCCc1ccc(OCC(O)CNC(C)C)cc1` (stereo not given) was run?
A: 0.861

Q: What about the “normalized DsRed fluorescence” value [2] of the same molecule?
A: 0.587

Q: Which “normalized GFP fluorescence” value [1] does the source give for `C#C[C@]1(O)CC[C@H]2[C@@H]3CCC4=CC(=O)CC[C@@H]4[C@H]3CC[C@@]21C` [Norethindrone (Norethisterone)] here?
A: 0.268

Q: What about the “normalized DsRed fluorescence” value [2] of the same molecule?
A: 0.621

Q: With `C1CCN2C[C@@H]3C[C@@H](CN4CCCC[C@@H]34)[C@H]2C1` as the molecule, how does the “normalized GFP fluorescence” value [1] read?
A: 0.334

Q: What about the “normalized DsRed fluorescence” value [2] of the same molecule?
A: 0.556

Q: What does the source list for `COc1cc2ncnc(Nc3ccc(F)c(Cl)c3)c2cc1NC(=O)/C=C/CN1CCCCC1`?
A: normalized GFP fluorescence [1]: 0.102; normalized DsRed fluorescence [2]: 0.557

Q: With `Cc1ccccc1OCC(O)CO` (stereo not given) as the molecule, how does the “normalized GFP fluorescence” value [1] read?
A: 0.392

Q: What about the “normalized DsRed fluorescence” value [2] of the same molecule?
A: 0.853

Q: For `CCN(CC)C(=O)c1ccc(O)c(OC)c1`, which “normalized GFP fluorescence” value [1] is on record?
A: 0.00273

Q: And the “normalized DsRed fluorescence” value [2]?
A: 0.0959

Q: How did the “normalized GFP fluorescence” value [1] turn out when `C[N+](C)(C)CC(=O)O` was run?
A: 0.229

Q: What about the “normalized DsRed fluorescence” value [2] of the same molecule?
A: 0.899

Q: What does the source list for `COCCCC/C(=N\OCCN)c1ccc(C(F)(F)F)cc1`?
A: normalized GFP fluorescence [1]: 0.551; normalized DsRed fluorescence [2]: 0.562

Q: How did the “normalized GFP fluorescence” value [1] turn out when `CCCN(CCC)S(=O)(=O)c1ccc(C(=O)O)cc1` was run?
A: 0.462

Q: What about the “normalized DsRed fluorescence” value [2] of the same molecule?
A: 0.343

Q: For `CC(C)Cn1cnc2c(N)nc3ccccc3c21`, which “normalized GFP fluorescence” value [1] is on record?
A: 0.18

Q: What about the “normalized DsRed fluorescence” value [2] of the same molecule?
A: 1.09

Q: How did the “normalized GFP fluorescence” value [1] turn out when `CCC1(c2ccccc2)C(=O)NCNC1=O` was run?
A: 0.33

Q: And the “normalized DsRed fluorescence” value [2]?
A: 0.811

Q: For `CN(C)CCC(c1ccccc1)c1ccccn1` (stereo not given), which “normalized GFP fluorescence” value [1] is on record?
A: 0.504

Q: What about the “normalized DsRed fluorescence” value [2] of the same molecule?
A: 0.799

Q: What does the source list for `C[C@@H]1C[C@H]2[C@@H]3CCC4=CC(=O)C=C[C@]4(C)[C@@]3(F)[C@@H](O)C[C@]2(C)[C@@]1(O)C(=O)CO`?
A: normalized GFP fluorescence [1]: 0.309; normalized DsRed fluorescence [2]: 0.687

Q: `CC(C)Oc1ccc2c(=O)c(-c3ccccc3)coc2c1` [Ipriflavone] was tested. Which “normalized GFP fluorescence” value [1] did it give?
A: 0.362

Q: And the “normalized DsRed fluorescence” value [2]?
A: 0.57

Q: `CCOc1ccc(NC(C)=O)cc1` was tested. Which “normalized GFP fluorescence” value [1] did it give?
A: 0.419

Q: What about the “normalized DsRed fluorescence” value [2] of the same molecule?
A: 0.668

Q: What does the source list for `CC(C(=O)O)c1cccc(C(=O)c2ccccc2)c1` (stereo not given)?
A: normalized GFP fluorescence [1]: 0.247; normalized DsRed fluorescence [2]: 0.413

Q: How did the “normalized GFP fluorescence” value [1] turn out when `CN1CCN(CC(=O)N2c3ccccc3C(=O)Nc3cccnc32)CC1` was run?
A: 0.28

Q: And the “normalized DsRed fluorescence” value [2]?
A: 0.759

Q: What does the source list for `Cn1c(=O)c2[nH]cnc2n(C)c1=O` [Aminophylline (Truphylline)]?
A: normalized GFP fluorescence [1]: 0.38; normalized DsRed fluorescence [2]: 1.18

Q: How did the “normalized GFP fluorescence” value [1] turn out when `CC1=C(/C=C/C(C)=C/C=C/C(C)=C\C(=O)O)C(C)(C)CCC1` [Isotretinoin] was run?
A: 0.0743

Q: What about the “normalized DsRed fluorescence” value [2] of the same molecule?
A: 1.06
